Hits are enriched below; roughly 5.9% of the tested compounds scored in any of these assays.
HSF1 activator = increases HSF-1 driven luciferase reporter signal; activation, % at 9 µM; NIH3T3-HGL HSF-1 luciferase reporter, MG132, 8 h; 100% = twice DMSO control signal; AID 504408; 300,000 compounds, 1.7% hits;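 active = mean replicate activation of at least 50% with a set share of replicates each reaching 50%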
HSP90 refold inh = inhibitors of HSP90 luciferase refolding in rabbit reticulocyte lysate; luciferase refolding luminescence, 3 h; inhibition, % at 5.6 µM; 290,000 compounds, 0.91% hits;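 active = inhibition above the screen-wide mean plus 3 SD, computed separately per campaign, cut at about 16% in these data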;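 note: inhibitors lower the luminescence because luciferase stays unfolded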
NR0B1 inh = NR0B1 (DAX1) inhibition; 340,000 compounds, 0.99% hits; inhibition, % at 6.75 µM; P51843; HEK293 Gal4-DAX1 luciferase reporter, luminescence;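 active = inhibition above the mean over all tested compounds plus 3 SD, cut at about 4.2% in these data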;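 note: inhibition shows as a rise in luminescence from relieved DAX1 repression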
GAA850 FXN act = increases GAA850 frataxin promoter reporter activity; HEK293 lucGAA850 FXN promoter luciferase reporter, 24 h; percent of 10 µM SAHA response; activation, % at 6 µM; 360,000 compounds, 0.56% hits; AID 540364;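 active = activation above the average of all compounds screened plus 3 SD, cutoff fixed separately per campaign, cut at about 7.5% in these data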
AHR act = activators of human aryl hydrocarbon receptor; P35869; AHR-responsive luciferase reporter cells, luminescence; activation, % at 5 µM; 320,000 compounds, 2.5% hits; in the data active = activation above about 47%
HSF1 inhib = HSF1 inhibition; NIH3T3-HGL HSE-luciferase, MG132-induced, luminescence 8 h; active compounds read low; activity change, negative = inhibition, % at 7.5 µM (by protocol); 300,000 compounds, 0.77% hits; AID 2098;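 active = more than half of replicate wells show activity change below -50%, luminescence cut by over half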;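 note: luciferase reports HSF-1 transcriptional activity via heat shock element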
Each line names hits and unclear results; the compound was inactive in the other large screens.

O=C(Cn1cnc2ccccc2c1=O)NCCC(=O)Nc1ccccc1C(F)(F)F	none
COc1ccc(NC(=O)c2cccnn2)cc1	none
O=C(CN1C(=O)CCC1=O)NC(=O)NC1CCCC1	NR0B1 inh 4.6
COc1ccc(-c2cc(C(=O)Nc3ccccc3O)c3ccccc3n2)cc1OC	HSF1 activator 71
CC(=O)c1ccc(N=C2C(=O)Nc3ccccc32)cc1	HSF1 activator 62
CC(OC(=O)c1cc[n+]([O-])cc1)C(=O)NCc1ccccc1 (stereo unspecified)	NR0B1 inh 4.7 (no result: HSP90 refold inh)
Cc1oc(-c2ccccc2F)nc1CS(=O)CC(=O)NCc1ccc2c(c1)OCO2 (stereo unspecified)	AHR act 50
CCOc1ccc(-c2ccc(SCC(=O)Nc3nnc(CC)s3)nn2)cc1	none (no result: HSF1 activator, HSF1 inhib)
Cc1nc(Nc2nc(CSc3ccc(Cl)cc3)cc(=O)[nH]2)nc2ccccc12	HSF1 activator 61
Cc1cc(C)cc(OCC(=O)Nc2nc(-c3cccnc3)cs2)c1	AHR act 66, HSF1 inhib -59
O=[N+]([O-])c1ccc(-n2nnnc2-c2ccccc2)c([N+](=O)[O-])c1	HSF1 activator 231
Cc1coc2c(C)c3oc(=O)c(CCC(=O)N[C@H](C(=O)O)C(C)C)c(C)c3cc12	none (no result: HSF1 activator, HSP90 refold inh, AHR act, HSF1 inhib)
COc1ccc(CN(CC2CCC(C(=O)O)CC2)C(=S)Nc2cc(C)ccc2C)cc1 (stereo unspecified)	none (no result: HSF1 activator, AHR act, HSF1 inhib)
Cc1ccc(Nc2nc(-c3ccncc3)cs2)cc1	none (no result: AHR act)
CCCn1c(C)cc(C(=O)COc2ncnc3sccc23)c1C	none
O=C(CNc1ccccc1F)Nc1cccc(S(=O)(=O)N2CCCCC2)c1	none (no result: HSF1 activator, HSP90 refold inh, AHR act, HSF1 inhib)
COc1ccc(CCNC(=O)C2CCN(S(=O)(=O)N3CCC(C)CC3)CC2)cc1OC	none
c1ccc(CCn2c(C3CC3)nc3ccccc32)cc1	none (no result: HSF1 activator, HSF1 inhib)
Cc1ccccc1-c1cc2nc(NCCOc3ccccc3Cl)n(C)c(=O)c2s1	none (no result: HSF1 activator, HSP90 refold inh, NR0B1 inh, AHR act, HSF1 inhib)
COC(=O)c1[nH]c2cc(C)ccc2c1NC(=O)CN1CCCc2ccccc21	AHR act 66.5
COc1ccccc1OCCn1ccnc1	none
CN(C)S(=O)(=O)c1cc(NC2CC(=O)N(c3ccc(F)cc3)C2=O)ccc1Cl (stereo unspecified)	NR0B1 inh 10
C(=NN1CCCCCC1)c1ccc2c(c1)OCO2	NR0B1 inh 4.3 (no result: HSF1 activator, HSP90 refold inh, AHR act, HSF1 inhib)
CC(C)(CC(=O)O)CC(=O)Nc1ccc2c(c1)ncn2CCc1ccccc1	NR0B1 inh 4.5
CCCc1c(C(=O)N/N=C/c2ccoc2)nnn1-c1nonc1N	none (no result: HSF1 activator, HSP90 refold inh, AHR act, HSF1 inhib)
CCOC(=O)c1oc2c(c1C)C(=O)CCC2	none
O=C(Nc1ccccc1C(F)(F)F)c1cc2ccccc2o1	HSF1 activator inconclusive, NR0B1 inh 5.2
Cc1ccc(-c2nc3ccccc3nc2Cl)cc1	none
O=C(c1ccccc1)c1ccsc1C(=O)c1ccccc1	none (no result: HSF1 activator, HSP90 refold inh, AHR act, HSF1 inhib)
COc1ccc(-c2nnc(-c3ccc(N(C)C)cc3)o2)cc1	none
Cc1ccc(CN2C3CCCC2CC(NC(=O)c2ccc(F)cc2)C3)cc1 (stereo unspecified)	none
CCN(C(=O)COC(=O)CNC(=O)c1cccs1)c1c(N)n(Cc2ccccc2)c(=O)[nH]c1=O	none (no result: HSF1 activator, HSP90 refold inh, AHR act, HSF1 inhib)
CCC[C@H]1CN(c2ccccc2)C(=O)[C@@H]1CC(=O)Nc1ccc(Br)cc1	NR0B1 inh 7.8 (no result: HSF1 activator, HSP90 refold inh, AHR act, HSF1 inhib)
Cc1cc(Cl)ccc1OCC(=O)Nc1nc(-c2cccnc2)cs1	HSF1 inhib -60
CCCN1CCN(CCCNC(=O)c2cc3c(=O)n(C)c4ccccc4c3n2C)CC1	NR0B1 inh 8.4
COCCCN1C(=O)C(=O)/C(=C(/O)c2ccc(S(=O)(=O)N3CCOCC3)cc2)C1c1ccc(Cl)cc1 (stereo unspecified)	none
COc1ccc(-n2nnnc2SCC(=O)Nc2c(C)n[nH]c2C)cc1	none (no result: HSF1 activator, HSP90 refold inh, HSF1 inhib)
O=C(Nc1ccc(Cl)cc1)Nc1nc(-c2sccc2Br)cs1	AHR act 62
Cc1cccc(Cl)c1OCCCn1ccnc1	AHR act 58.0
Cc1ccccc1NC(=O)c1ccc(-n2cncn2)nc1	AHR act 121.2
COc1ccc(-c2nc(SC(C)C(=O)c3c(N)n(C)c(=O)n(C)c3=O)n[nH]2)cc1 (stereo unspecified)	none (no result: HSF1 activator, HSP90 refold inh, HSF1 inhib)
CCOc1ccc(-c2ccc(SC)nn2)cc1	HSP90 refold inh 73.1
O=C(Nc1ccc(F)cc1)/C(Cl)=C/c1ccccc1	NR0B1 inh 9.9
O=C(O)c1ccc(N=Nc2c(O)[nH]c3ccccc23)cc1	HSP90 refold inh 41
Oc1[nH]c2ccc(Br)cc2c1N=NC(=S)Nc1ccc(F)cc1	AHR act 75
Cc1nn(-c2ccccc2)c(C)c1C(=O)NCc1ccc(S(N)(=O)=O)cc1	none
COCc1nnc(NC(=O)CCS(=O)(=O)c2ccccc2)s1	none

From PubChem BioAssay
